Data on 30 compounds can be found in ChEMBL document CHEMBL2218924, “A broad activity screen in support of a chemogenomic map for kinase signalling research and drug discovery” (Biochem J, 2013).

In one experiment the target is Mast/stem cell growth factor receptor Kit (Homo sapiens) (UniProt P10721). To be noted: at 1 µM.
Mast/stem cell growth factor receptor Kit (Homo sapiens), sequence (P10721 whole entry): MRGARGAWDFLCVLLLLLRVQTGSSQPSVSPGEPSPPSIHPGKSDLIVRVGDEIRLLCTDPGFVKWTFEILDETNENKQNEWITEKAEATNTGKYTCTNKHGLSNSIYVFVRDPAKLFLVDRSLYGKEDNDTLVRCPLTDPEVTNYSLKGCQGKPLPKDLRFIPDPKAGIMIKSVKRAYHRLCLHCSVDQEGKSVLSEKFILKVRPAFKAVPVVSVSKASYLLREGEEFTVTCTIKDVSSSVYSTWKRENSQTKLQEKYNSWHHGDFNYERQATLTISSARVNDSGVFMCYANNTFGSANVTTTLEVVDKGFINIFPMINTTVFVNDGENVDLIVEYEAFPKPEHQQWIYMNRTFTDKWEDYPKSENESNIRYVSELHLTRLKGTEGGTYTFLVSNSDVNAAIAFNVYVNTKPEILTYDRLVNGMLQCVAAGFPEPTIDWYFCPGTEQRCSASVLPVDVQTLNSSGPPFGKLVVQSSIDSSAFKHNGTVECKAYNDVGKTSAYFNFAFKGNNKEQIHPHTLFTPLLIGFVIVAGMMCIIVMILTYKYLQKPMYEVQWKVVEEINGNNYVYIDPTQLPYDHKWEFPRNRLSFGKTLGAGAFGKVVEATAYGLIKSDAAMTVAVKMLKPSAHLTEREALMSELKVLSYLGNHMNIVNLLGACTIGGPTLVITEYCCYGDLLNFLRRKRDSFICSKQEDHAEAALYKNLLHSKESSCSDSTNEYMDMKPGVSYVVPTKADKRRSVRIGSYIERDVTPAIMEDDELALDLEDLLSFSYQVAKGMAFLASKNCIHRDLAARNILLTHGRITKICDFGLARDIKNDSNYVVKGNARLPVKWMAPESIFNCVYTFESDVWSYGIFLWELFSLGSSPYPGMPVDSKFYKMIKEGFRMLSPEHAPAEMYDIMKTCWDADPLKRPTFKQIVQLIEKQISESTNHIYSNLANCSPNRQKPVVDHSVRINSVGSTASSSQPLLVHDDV
`Cc1ccc(NC2=CC(=O)c3sc(C)nc3C2=O)cc1`: the residual activity worked out at 101%.
Still for that read-out and setting: the figure for `O=C1Nc2ccccc2/C1=C1/Nc2ccccc2/C1=N\OCCC(O)CO` (configuration not stated) is 10%.
On to `CC(C)n1cnc2/c(=N/c3cccc(Cl)c3)nc(NCCO)[nH]c21`, for which the residual activity is 108%.
For the compound `N#C/C(=C(\N)Sc1ccc(N)cc1)c1ccccc1C(F)(F)F`, the residual activity was 115%.
The same measure, in the same setting: the figure for `CC#CC(=O)Nc1cc2c(Nc3ccc(F)c(Cl)c3)ncnc2cn1` is 111%; for `Cn1nc2c3c(cccc31)C(=O)c1ccccc1-2` it is 104%.
On the same count and under the same terms, as for `CO[C@H]1C[C@@H]2CC[C@@H](C)[C@@](O)(O2)C(=O)C(=O)N2CCCC[C@H]2C(=O)O[C@H]([C@H](C)C[C@@H]2CC[C@@H](O)[C@H](OC)C2)CC(=O)[C@H](C)/C=C(\C)[C@@H](O)[C@@H](OC)C(=O)[C@H](C)C[C@H](C)/C=C/C=C/C=C/1C`, the figure is 110%.
With `c1ccc2c(-c3ccncc3)c[nH]c2c1`, the residual activity worked out at 110%.
The same measure, in the same setting: the figure for `Cc1cc(Nc2nc(-c3ccccc3)nc3ccccc23)n[nH]1` is 23%; for `O=C1Nc2ccc(Br)cc2/C1=C\c1cc2c([nH]1)CCCC2` it is 66%.
Same read-out and setting: as for `Cc1nc(-c2ccccc2)c(-c2ccncc2)o1`, the figure is 124%.
Regarding `c1ccc(-c2n[nH]c3c2oc2ccccc23)cc1`, the residual activity was 16%.
Still for that read-out and setting: the figure for `O=C1NC(=O)c2c1c1c3ccccc3[nH]c1c1[nH]c3cc(Br)ccc3c21` is 107%; for `CCN(CC)C(=O)c1ccc(Nc2nc(OCC3CCCCC3)c3nc[nH]c3n2)cc1` it is 33%.
On to `Nc1n[nH]c2nnc(-c3c(-c4ccccc4)nn4ccccc34)cc12`, for which the residual activity turned out to be 95%.
Turning to `Cc1nc2cc3nc(-c4cccs4)cnc3cc2n1C`, the residual activity came out at 80%.
On to `COc1cccc(-c2cc(=O)c3ccccc3o2)c1N`, for which the residual activity is 114%.
On the same count and under the same terms, as for `Oc1ccc(-c2nc(-c3ccc(F)cc3)c(-c3ccncc3)[nH]2)cc1`, the figure is 122%; as for `Cc1cc2ncc(-c3ccccc3)nc2cc1C`, 86%.
Same read-out and setting: the figure for `Nc1cccc(-c2cc3c(Oc4cccc(O)c4)ncnc3[nH]2)c1` is 20%.
On the same count and under the same terms, the figure for `c1ccc(-c2n[nH]cc2-c2ccnc3ccccc23)nc1` is 101%.
For `COc1ccc(C(=O)Nc2sc3c(c2C(N)=O)CCCC3)cc1OC`, the residual activity stood at 85%.
For the compound `COc1cc2ncnc(Nc3ccc(O)c(Br)c3)c2cc1OC`, the residual activity was determined as 102%.
For the compound `CO[C@H]1[C@@H](OC)C[C@H](C)[C@@H](OC)C2=CC(=O)C=C(NC(=O)/C(C)=C/C=C/[C@H](OC)[C@@H](OC(N)=O)/C(C)=C/[C@@H]1C)C2=O`, the residual activity worked out at 104%.
The same measure, in the same setting: the figure for `Cc1ccc(S(=O)(=O)/C=C/C#N)cc1` is 100%.
Still for that read-out and setting: as for `CC(=O)O/N=C1\C(=C2\C(=O)Nc3cc(Br)ccc32)Nc2ccccc21`, the figure is 97%.
On to `Nc1ccc2ncnc(NCCc3ccc(Oc4ccccc4)cc3)c2c1`, for which the residual activity is 114%.

The target is the same in another experiment. Particulars: at 10 µM.
As for `Cc1ccc(NC2=CC(=O)c3sc(C)nc3C2=O)cc1`, the residual activity stood at 107%.
On the same count and under the same terms, as for `O=C1Nc2ccccc2/C1=C1/Nc2ccccc2/C1=N\OCCC(O)CO` (configuration not stated), the figure is 1%; as for `CC(C)n1cnc2/c(=N/c3cccc(Cl)c3)nc(NCCO)[nH]c21`, 94%; as for `N#C/C(=C(\N)Sc1ccc(N)cc1)c1ccccc1C(F)(F)F`, 105%.
On the same count and under the same terms, the figure for `CC#CC(=O)Nc1cc2c(Nc3ccc(F)c(Cl)c3)ncnc2cn1` is 100%; for `Cn1nc2c3c(cccc31)C(=O)c1ccccc1-2` it is 95%.
Still for that read-out and setting: the figure for `CO[C@H]1C[C@@H]2CC[C@@H](C)[C@@](O)(O2)C(=O)C(=O)N2CCCC[C@H]2C(=O)O[C@H]([C@H](C)C[C@@H]2CC[C@@H](O)[C@H](OC)C2)CC(=O)[C@H](C)/C=C(\C)[C@@H](O)[C@@H](OC)C(=O)[C@H](C)C[C@H](C)/C=C/C=C/C=C/1C` is 101%; for `c1ccc2c(-c3ccncc3)c[nH]c2c1` it is 98%.
`Cc1cc(Nc2nc(-c3ccccc3)nc3ccccc23)n[nH]1`: the residual activity turned out to be 2%.
On the same count and under the same terms, the figure for `O=C1Nc2ccc(Br)cc2/C1=C\c1cc2c([nH]1)CCCC2` is 43%; for `Cc1nc(-c2ccccc2)c(-c2ccncc2)o1` it is 98%.
Same read-out and setting: the figure for `c1ccc(-c2n[nH]c3c2oc2ccccc23)cc1` is 1%; for `O=C1NC(=O)c2c1c1c3ccccc3[nH]c1c1[nH]c3cc(Br)ccc3c21` it is 94%.
On the same count and under the same terms, the figure for `CCN(CC)C(=O)c1ccc(Nc2nc(OCC3CCCCC3)c3nc[nH]c3n2)cc1` is 5%; for `Nc1n[nH]c2nnc(-c3c(-c4ccccc4)nn4ccccc34)cc12` it is 108%; for `Cc1nc2cc3nc(-c4cccs4)cnc3cc2n1C` it is 13%.
`COc1cccc(-c2cc(=O)c3ccccc3o2)c1N`: the residual activity was 114%.
On the same count and under the same terms, as for `Oc1ccc(-c2nc(-c3ccc(F)cc3)c(-c3ccncc3)[nH]2)cc1`, the figure is 107%; as for `Cc1cc2ncc(-c3ccccc3)nc2cc1C`, 70%; as for `COc1cc2ncnc(Nc3ccc(NC(=O)c4ccccc4)cc3)c2cc1OC`, 59%.
Same read-out and setting: the figure for `Nc1cccc(-c2cc3c(Oc4cccc(O)c4)ncnc3[nH]2)c1` is 2%; for `c1ccc(-c2n[nH]cc2-c2ccnc3ccccc23)nc1` it is 107%.
On the same count and under the same terms, as for `COc1ccc(C(=O)Nc2sc3c(c2C(N)=O)CCCC3)cc1OC`, the figure is 87%; as for `COc1cc2ncnc(Nc3ccc(O)c(Br)c3)c2cc1OC`, 103%.
Take `N#Cc1cnc2cnc(NCc3cccnc3)cc2c1Nc1ccc(F)c(Cl)c1`: the residual activity worked out at 92%.
Still for that read-out and setting: the figure for `CO[C@H]1[C@@H](OC)C[C@H](C)[C@@H](OC)C2=CC(=O)C=C(NC(=O)/C(C)=C/C=C/[C@H](OC)[C@@H](OC(N)=O)/C(C)=C/[C@@H]1C)C2=O` is 98%; for `CC(=O)c1ccc(N2CCOCC2)cc1O` it is 101%; for `Cc1ccc(S(=O)(=O)/C=C/C#N)cc1` it is 114%.
For `CC(=O)O/N=C1\C(=C2\C(=O)Nc3cc(Br)ccc32)Nc2ccccc21`, the residual activity came to 32%.
Still for that read-out and setting: the figure for `Nc1ccc2ncnc(NCCc3ccc(Oc4ccccc4)cc3)c2c1` is 95%.

The residual activity is the signal under treatment as a percentage of the control signal.
